“And” between values parts separate entries of the source, which are not always exact repeats. Equal entries are not always repeated. Records with an inconclusive call do not appear. The source made the active and inactive calls. Rule for the calls, unless noted: active = hit-call score of the fitted dose curve at least 0.9, where 1 is the maximum; inactive = score below 0.9.

The text below walks through data of PubChem BioAssay (EPA / NIEHS).

The nature of assay [1]: TOX21_p53_BLA_p2_viability: Viability Assessment in the Tox21 HCT-116 p53 Agonism Beta-lactamase Assay, Phase 2 (AID 2283591; active = hit-call score of the fitted dose curve at least 0.9, where 1 is the maximum;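 note: compound exposure lasted 16 h at 37 °C; actives lower the ATP signal meaning cytotoxicity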). A digest of the protocol: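 HCT-116 p53-bla cells (4000/well) rested 5 h at 37C, then received compounds in DMSO (217-fold dilution) for 16 h at 37C, 5% CO2. After the CCF4 read, CellTiter-Glo was added; ATP luminescence was read after 30 min at room temperature.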

Assay [2] concerns the target Cellular tumor antigen p53 (Homo sapiens) (UniProt P04637). The assay is described as follows: TOX21_p53_BLA_p2_ratio: Tox21 HCT-116 p53 Agonism Beta-lactamase Assay, Ratio, Phase 2 (AID 2283592; active = hit-call score of the fitted dose curve at least 0.9, where 1 is the maximum). A digest of the protocol:
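Plated HCT116 p53-bla cells (4000/well) received compound after 5 h, then 16 h at 37C/5% CO2. CCF4-AM added, 2 h RT. Ratio of 460 to 530 nm emission taken as the p53 reporter signal.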

Assay [3] has the same target. The assay is described as follows: TOX21_p53_BLA_p3_ratio: Tox21 HCT-116 p53 Agonism Beta-lactamase Assay, Ratio, Phase 3 (AID 2283596; active = hit-call score of the fitted dose curve at least 0.9, where 1 is the maximum). A digest of the protocol: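 Cells were seeded at 4000/well, rested 5 h at 37C, then dosed with DMSO compound solutions (217-fold dilution) for 16 h. CCF4-AM substrate was loaded for 2 h at room temperature, and the 460/530 nm emission ratio was fitted for gain of signal versus DMSO.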

Assay [4] can be described thus: TOX21_p53_BLA_p4_viability: Viability Assessment in the Tox21 HCT-116 p53 Agonism Beta-lactamase Assay, Phase 4 (AID 2283597; active = hit-call score of the fitted dose curve at least 0.9, where 1 is the maximum;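 note: hits lower the luminescence signal meaning cytotoxicity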). The procedure, abridged: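 Readout: ATP luminescence (CellTiter-Glo), measured 30 min after reagent addition at RT. The reagent followed a 2 h CCF4-AM incubation, and the cells had been exposed to compound for 16 h at 37C.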
In assay [5] the target is Cellular tumor antigen p53 (Homo sapiens) (UniProt P04637). The assay is described as follows: TOX21_p53_BLA_p5_ratio: Tox21 HCT-116 p53 Agonism Beta-lactamase Assay, Ratio, Phase 5 (AID 2283599; active = hit-call score of the fitted dose curve at least 0.9, where 1 is the maximum). The procedure, abridged:
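HCT-116 cells carrying a p53-inducible beta-lactamase reporter were seeded at 4000 cells/well and dosed after 5 h with compound in DMSO (217-fold dilution). After 16 h at 37C, CCF4-AM substrate was added for 2 h, and the 460/530 nm emission ratio was scored as gain-of-signal versus DMSO.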

The nature of assay [6]: TOX21_p53_BLA_p5_viability: Viability Assessment in the Tox21 HCT-116 p53 Agonism Beta-lactamase Assay, Phase 5 (AID 2283600; active = hit-call score of the fitted dose curve at least 0.9, where 1 is the maximum). A digest of the protocol: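 Workflow: seed 4000 cells per well, wait 5 h, add compounds (DMSO, 217-fold dilution), incubate 16 h, load CCF4-AM 2 h, add CellTiter-Glo, read luminescence after 30 min.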
The target of assay [7] is Cellular tumor antigen p53 (Homo sapiens) (UniProt P04637). Briefly: TOX21_p53_BLA_p4_ratio: Tox21 HCT-116 p53 Agonism Beta-lactamase Assay, Ratio, Phase 4 (AID 2283601; active = hit-call score of the fitted dose curve at least 0.9, where 1 is the maximum). The procedure, abridged:
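HCT116 cells carrying an inducible beta-lactamase reporter were plated at 4000 cells/well, rested 5 h, then exposed to compounds in DMSO (217-fold dilution) for 16 h at 37C. CCF4-AM substrate was loaded 2 h at room temperature; 460/530 nm emission ratio scored gain-of-signal versus DMSO.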

A short description of assay [8]: CCTE_Shafer_MEA_acute_spike_number: CCTE's Neural Acute Assay for Total Number of Spikes, Shafer Lab (AID 2284008).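 Note: curve fitted for decrease in spike count so AC50 reflects inhibitors.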 A digest of the protocol: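 Read-out is the total spike count over 40 min, expressed as percent change from each well's own pre-treatment baseline and fitted in the loss direction against DMSO. Rat cortical neurons were exposed at 0.03-40 uM on DIV 13 or 15.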

Assay [9] can be described thus: CCTE_Shafer_MEA_acute_burst_number: CCTE's Neural Acute Assay for Single-Electrode Bursts, Shafer Lab (AID 2284013). A digest of the protocol:
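Burst totals were derived with adaptive spike detection (8x rms threshold) on filtered signals from rat cortical cultures; change relative to pre-treatment baseline after 40-min compound exposure (0.03-40 uM) was fitted in the negative direction against DMSO.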

Assay [10] in a line: CCTE_Shafer_MEA_acute_per_burst_spike_number_mean: CCTE's Neural Acute Assay for Average Number of Spikes Per Burst, Shafer Lab (AID 2284015).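 Note: hits are decreases in mean spikes per burst versus baseline.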 The procedure, abridged: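 Percent change in mean spikes per single-electrode burst is compared between a 40 min baseline and a 40 min recording with compound (0.03-40 uM). Cultures were rat cortical neurons on MEA plates at DIV 13 or 15, recorded at 37 C, with DMSO as the negative control.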

Assay [11] is described as follows: CCTE_Shafer_MEA_acute_interburst_interval_mean: CCTE's Neural Acute Assay for Mean Interburst Interval, Shafer Lab (AID 2284016).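 Note: percent change of mean interburst interval versus each well's own pre-dose baseline; curves fitted for decrease in interburst interval relative to DMSO.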 The procedure, abridged:
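Percent change in mean single-electrode interburst interval was calculated per well from 40 min recordings before and after compound (0.03-40 uM). Recordings were made at 37 C on rat cortical cultures at DIV 13 or 15, with spikes detected at 8x rms threshold.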

A short description of assay [12]: CCTE_Shafer_MEA_acute_burst_percentage_mean: CCTE's Neural Acute Assay for Percentage of Spikes in a Burst, Shafer Lab (AID 2284017).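 Note: curve fitted for loss of signal so potency reflects decreased burst percentage.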 The procedure, abridged:
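Well-level mean burst percentage from a 40-min recording after compound (0.03-40 uM) expressed as percent change from a 40-min baseline at 37C. Cultures: primary rat cortical neurons on MEA, dosed on DIV 13 or 15; fitted downward relative to DMSO.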

Assay [13] can be described thus: CCTE_Shafer_MEA_acute_burst_percentage_std: CCTE's Neural Acute Assay for Standard Deviation of Burst Percentage, Shafer Lab (AID 2284018).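 Note: fitted in the negative direction so actives lower burst percentage SD.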 A digest of the protocol: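 Primary rat cortical neurons on 16-electrode MEA wells were recorded 40 min at baseline (DIV 13 or 15), then 40 min after compound (0.03-40 uM), at 37 C. Well value is SD across electrodes of spikes-in-bursts/total spikes; endpoint is percent change, DMSO-referenced.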

A short description of assay [14]: CCTE_Shafer_MEA_acute_per_network_burst_spike_number_mean: CCTE's Neural Acute Assay for Average Number of Spikes in a Network Burst, Shafer Lab (AID 2284019). A digest of the protocol:
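Acute exposure of rat primary cortical networks (DIV 13/15) on MEAs; adaptive spike detection at 8x rms noise, 37 C. Percent change in spikes per network burst after 40 min with compound (0.03-40 uM), negative direction vs DMSO.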

The nature of assay [15]: CCTE_Shafer_MEA_acute_per_network_burst_spike_number_std: CCTE's Neural Acute Assay for Standard Deviation of Number of Spikes in a Network Burst, Shafer Lab (AID 2284020).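 Note: fitted for decrease in spike-number SD versus DMSO so actives lower it.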 A digest of the protocol:
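Acute MEA exposure, rat cortical neurons, 0.03-40 uM. Per-well % change versus own baseline; DMSO as negative control.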

Assay [16] is described as follows: CCTE_Shafer_MEA_acute_per_network_burst_electrodes_number_mean: CCTE's Neural Acute Assay for Mean Number of Electrodes in a Network Burst, Shafer Lab (AID 2284021).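 Note: curves fitted for decreases only so hits reduce electrodes per burst.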 The procedure, abridged: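 Primary rat cortical networks, mwMEA, 37 C. 20 min stabilization, 40 min baseline, compound 0.03-40 uM, 40 min re-record. Wells need >=10 active electrodes; percent change per well, negative fitting direction.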

A short description of assay [17]: CCTE_Shafer_MEA_acute_network_burst_percentage: CCTE's Neural Acute Assay for Percentage of Network Bursts, Shafer Lab (AID 2284022).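 Note: curves fitted for loss so actives lower network burst percentage.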 The procedure, abridged: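 Readout is the fraction of spikes falling in network bursts, expressed as per-well percent change from a 40-min pre-exposure baseline. Primary rat cortical neurons on MEA were exposed to 0.03-40 uM compound on DIV 13 or 15 and recorded for 40 min at 37 C.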

Assay [18] can be described thus: CCTE_Shafer_MEA_acute_cross_correlation_area: CCTE's Neural Acute Assay for Area of Cross Correlation, Shafer Lab (AID 2284024).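 Note: rat primary cortical neuron networks on 48-well MEA at DIV 13 or 15 with 40 min exposure; area under pooled inter-electrode spike cross-correlation near zero lag as percent change from own baseline; curves fitted for loss of cross-correlation area so actives lower synchrony.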 A digest of the protocol: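 Plates equilibrated 20 min at 37 C, then 40 min baseline was recorded, compound was added (0.03-40 uM), and a further 40 min was recorded. Wells needed ≥10 active electrodes (≥5 spikes/min) on exposure day.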

A short description of assay [19]: CCTE_Shafer_MEA_acute_cross_correlation_HWHM: CCTE's Neural Acute Assay for Cross Correlation at Half Width at Half Maximum, Shafer Lab (AID 2284026).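 Note: percent change per well from pre-dose baseline in spike cross-correlogram half width; hits are a decrease in cross-correlogram half width relative to DMSO.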 A digest of the protocol: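 Rat cortical neuron cultures on microelectrode arrays were equilibrated 20 min at 37 C, recorded 40 min at baseline, then 40 min after compound addition (0.03-40 uM, ≥3 wells). Spikes were detected at 8x rms noise after 300-5000 Hz band-pass filtering.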

Assay [20] in a line: CCTE_Shafer_MEA_acute_synchrony_index: CCTE's Neural Acute Assay for Synchrony, Shafer Lab (AID 2284027).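 Note: network synchrony index of spontaneous spiking in primary rat cortical neurons on MEAs; fitted for loss of signal so actives lower synchrony relative to DMSO.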 The procedure, abridged: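 Acute exposure of rat primary cortical neurons (DIV 13 or 15) at 0.03-40 uM. Synchrony index, 40 min before vs after, as % change relative to DMSO control.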
Assay [21] can be described thus: CCTE_Shafer_MEA_dev_firing_rate_mean: CCTE's Neural Network Formation Assay for Mean Firing Rate, Shafer Lab (AID 2284031).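 Note: curve fitted for loss of firing so AC50 reflects decreased mean firing rate.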 The procedure, abridged:
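Extracellular spike frequency, AUC over DIV 5–12 recordings, in rat cortical neuron MEA cultures dosed from plating; loss direction vs DMSO.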

Assay [22] can be described thus: CCTE_Shafer_MEA_dev_per_burst_spike_percent: CCTE's Neural Network Formation Assay for Percent of Spikes in a Burst, Shafer Lab (AID 2284032).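 Note: fitted as a decrease in burst spike percentage below DMSO baseline.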 The procedure, abridged: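 Value is trapezoidal AUC over recordings on days 5, 7, 9 and 12 of the well-mean fraction of spikes falling in single-electrode bursts; rat cortical cultures exposed continuously from plating, treatment renewed DIV 5 and 9, fitted downward against DMSO.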

A short description of assay [23]: CCTE_Shafer_MEA_dev_burst_rate: CCTE's Neural Network Formation Assay for Burst Rate, Shafer Lab (AID 2284042).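 Note: potency for loss of burst rate below DMSO control.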 The procedure, abridged:
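Exposure ran continuously over 12 days of network development in rat cortical cultures, with compound refreshed during full media changes on DIV 5 and 9. Single-electrode bursts per recording time, well-mean over active electrodes, trapezoidal AUC across days 5–12, fitted downward relative to DMSO.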

Assay [24] is described as follows: CCTE_Shafer_MEA_dev_bursting_electrodes_number: CCTE's Neural Network Formation Assay for Number of Bursting Electrodes, Shafer Lab (AID 2284043; active = hit-call score of the fitted dose curve at least 0.9, where 1 is the maximum;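 note: potency is for loss of bursting electrodes relative to DMSO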). The procedure, abridged:
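Counted: electrodes with burst rate ≥1 per 2 min in each well. Cells: primary rat cortex, 1.5 x 10^5/well, on 16-electrode MEA wells. Exposure: DIV 0–12, compound renewed DIV 5 and 9. Recording days 5, 7, 9, 12; AUC vs DMSO baseline.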

Cellular tumor antigen p53 (Homo sapiens), sequence (P04637 whole entry, looked up): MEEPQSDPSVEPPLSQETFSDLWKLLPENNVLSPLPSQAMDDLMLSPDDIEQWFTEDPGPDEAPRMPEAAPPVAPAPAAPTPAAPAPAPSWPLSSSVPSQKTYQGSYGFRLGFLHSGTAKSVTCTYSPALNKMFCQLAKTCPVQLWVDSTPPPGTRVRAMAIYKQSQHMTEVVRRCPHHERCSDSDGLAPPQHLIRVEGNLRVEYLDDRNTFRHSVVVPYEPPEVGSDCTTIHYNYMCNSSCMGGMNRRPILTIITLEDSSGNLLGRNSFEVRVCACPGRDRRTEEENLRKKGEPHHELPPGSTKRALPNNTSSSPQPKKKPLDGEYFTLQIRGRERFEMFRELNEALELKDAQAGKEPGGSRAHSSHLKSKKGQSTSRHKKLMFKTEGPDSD

Consider `CN(C)C(=O)C(CCN1CCC(O)(c2ccc(Cl)cc2)CC1)(c1ccccc1)c1ccccc1`, for which the molecule was called inactive in [1], in assay [2], in assay [3], in assay [5], in assay [6] and in assay [7]. For the same molecule, the molecule was called inactive in assay [11], in assay [14], in assay [15], in [16], in assay [17] and in assay [18]. Besides, the AC50 (commonly the midpoint of the concentration-response curve, whichever way the signal moves) in [4] was 26600 nM (active); in [8], 291 nM (active); in assay [9] it was 283 nM (active); in assay [10], 165 nM (active); in [12] it was 2270 nM (active); in [13], 68 nM (active). In addition, the AC50 in assay [19] was 2310 nM (active); in [20], 2290 nM (active); in [21], 63.2 nM (active) and 101 nM (active) and 190 nM (active); in assay [22], 514 nM (active) and 244 nM (active) and 1.49 µM (active); in assay [23] it was 41.8 nM (active) and 92.4 nM (active) and 335 nM (active); in assay [24], 117 nM (active) and 63.8 nM (active) and 1.19 µM (active).
